Laboratory results reported in the supplement of paper PMC3334620.
In all, about 33,000 sequences were measured (“E-score (-0.5 to 0.5)”: median about -0.012, highest 2% from about 0.29 on). For the sample, the highest values were picked, then their nearest neighbours and some sequences at random.

Each sequence was assayed against T1, Ybr033w (UniProt P38073) (assay: PBM E-score (8-mer binding enrichment) (E-score (-0.5 to 0.5)); higher = stronger / more preferred TF binding). Conditions: protein concentration: 200 nM; construct: GST-full length.
T1 sequence: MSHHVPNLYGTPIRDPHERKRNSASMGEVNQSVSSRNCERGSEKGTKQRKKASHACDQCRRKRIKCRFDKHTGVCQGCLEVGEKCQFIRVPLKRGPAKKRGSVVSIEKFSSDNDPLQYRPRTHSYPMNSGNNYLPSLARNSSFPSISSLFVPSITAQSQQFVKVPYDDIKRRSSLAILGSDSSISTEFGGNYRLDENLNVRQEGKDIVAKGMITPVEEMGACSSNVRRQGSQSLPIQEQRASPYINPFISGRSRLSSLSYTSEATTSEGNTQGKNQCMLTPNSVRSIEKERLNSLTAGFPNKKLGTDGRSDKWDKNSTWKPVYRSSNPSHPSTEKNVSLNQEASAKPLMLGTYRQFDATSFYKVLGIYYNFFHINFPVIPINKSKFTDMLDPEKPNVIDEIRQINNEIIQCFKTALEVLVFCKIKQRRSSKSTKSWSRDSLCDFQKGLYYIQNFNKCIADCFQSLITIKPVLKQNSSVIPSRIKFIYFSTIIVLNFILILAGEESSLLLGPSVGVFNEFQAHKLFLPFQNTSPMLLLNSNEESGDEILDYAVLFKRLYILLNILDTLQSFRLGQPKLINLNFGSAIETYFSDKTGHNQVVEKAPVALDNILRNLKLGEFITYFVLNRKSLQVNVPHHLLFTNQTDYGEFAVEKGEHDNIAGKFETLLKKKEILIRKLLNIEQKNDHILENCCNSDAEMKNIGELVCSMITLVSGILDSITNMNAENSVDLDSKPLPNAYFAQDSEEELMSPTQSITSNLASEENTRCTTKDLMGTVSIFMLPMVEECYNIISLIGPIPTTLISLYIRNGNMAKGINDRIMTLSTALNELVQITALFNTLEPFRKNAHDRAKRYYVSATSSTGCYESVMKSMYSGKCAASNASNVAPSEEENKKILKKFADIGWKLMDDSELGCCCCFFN
Protocol: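 Universal 'all 10-mer' protein binding microarrays (Agilent AMADID 015681) probed with GST-tagged S. cerevisiae TFs (full-length or DBD) made by in vitro transcription/translation (PURExpress), about 100-200 nM. Bound TF was detected with fluorescent anti-GST. Each ungapped 8-mer (which stands for itself and its reverse complement) is scored by the PBM enrichment score (E-score), a modified Wilcoxon-Mann-Whitney statistic from -0.5 to +0.5, computed with the Universal PBM Analysis Suite. Scale: above 0.35 generally sequence-specific binding.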

Sequence	PBM E-score
CCAAAGAG	-0.0366
AGATAAAC	0.216
CCTAACGA	-0.0133
ACTTACTC	0.0333
ATTATTTC	0.332
CTTCAGAA	-0.028
ACAATCCC	0.0235
ACATAAAT	0.149
AACCCAGT	-0.102
AGCCTCCC	-0.254
GAAAATAC	0.252
CTTATCCA	0.0666
ACGCATTG	-0.0453
CGAGGCAC	-0.109
CACAGCCA	-0.174
GAGATTAA	0.182
AATCTAGT	0.214
GATCTTCA	0.0894
CTTGATCC	0.0221
CGTTATGC	0.0079
CGCAGGTC	-0.168
ACCACCGC	-0.197
AAATAGAT	0.289
AATATTCA	0.226
CTCGCAAC	-0.052

Sequence	PBM E-score
CTGCAAAC	0.0506
TAAATTTA	0.289
ATAAAAAT	0.193
ACTATCCC	-0.24
AGAGCGTC	-0.081
CGATTATC	0.07
GCTAGTAA	-0.014
CGTAATTC	0.0565
AATATTAT	0.335
TCACCTAA	0.0978
CAGCAAAC	-0.0765
GACACACC	-0.0728
AATATTAA	0.349
GATTAAGC	0.104
AGAAACCC	0.0994
TCACGCCA	-0.081
ATGGAAAG	0.122
AAAAAGTT	0.314
CTTAACAC	0.112
CTAGACCC	-0.194
AATTATTC	0.423
ACAGGTGA	0.0969
ACGGAATA	0.351
AGTTATTC	0.345
AACTGCTT	0.0101

Sequence	PBM E-score
TAGCTTGA	-0.0114
AATAATGT	0.183
GTTGAGTA	0.127
GTTATATA	0.154
GTAGTAAA	0.188
AGCGTCCA	-0.13
ATATTAAC	0.301
ACATAATC	0.205
AATAGGAG	-0.253
CGAAAATA	0.23
AACAACTA	0.147
ATTAACTC	0.291
AAATGATA	0.345
CCAGGTAG	-0.0963
CAGAGTAA	-0.0159
AACTTGAT	0.333
ATTGATCC	0.466
ATTAATCA	0.26
TAATTTCA	0.289
AGGAATAC	-0.131
TACTGCCA	0.038
GCAATTTA	0.307
CCCGGGAG	-0.0399
AATCCGCA	0.119
CAAATAGG	0.00709

Sequence	PBM E-score
CGTATTAA	0.108
CTACTAAC	0.222
ATAACAAT	0.165
CAGCCTAG	0.0256
ATGCTTCA	0.0658
ACGGAAAA	0.422
ATTGAATA	0.305
ATAACAAG	0.191
AGAAAGTC	0.173
CGTATAAA	0.291
AGAAAAAT	0.269
GGACGCGA	-0.0773
ATCTTTAC	0.203
ATAGATAA	0.28
CATTGAAG	-0.0671
ATAGCTTG	-0.0519
AGCACTGC	-0.022
TGAGGACA	0.00432
ATTCAGAC	0.0909
ATTTTGTC	0.187
ATCTACGC	0.0459
CTTAATAC	0.136
AGGGGTAC	-0.205
AAAGATTA	0.203
ATCAATAA	0.321

Sequence	PBM E-score
TACTTATA	0.12
CCTTACCA	-0.00851
AGGAATCG	0.116
CATAATCC	0.0679
CCACGCTC	-0.126
AATGCGAG	0.291
ATGAACTC	0.0731
CATAAAAC	0.0263
CCGCGTGC	-0.231
CAAGGTCG	-0.0398
ATTTTACA	0.0461
AAGCAACC	0.0073
AGGTCAGG	-0.233
AAAACTTC	0.176
ATTCAGTA	0.13
CTCCAGTA	0.109
AGGGGAAG	-0.272
ATTACAGC	-0.21
CTATTCCC	-0.043
ATTGTCTA	0.144
TTGAAAAA	0.237
GAGTTTTA	0.146
AGTAGCTG	0.0396
TACAAACA	0.29
CACTGGGA	-0.0293

Sequence	PBM E-score
GTTCAGCA	-0.0295
AGGTAGGC	-0.147
CCGGATCC	-0.129
CATAAATA	0.169
GAAATTAC	0.255
AGCTCTGG	-0.197
CAAGAGGC	-0.144
AACTATAG	0.104
CTTTATTA	0.191
CGAATAAA	0.145
GCGCTGAA	-0.0684
ATAAAGTA	0.306
ACGAATAA	0.0842
GGAACGAA	0.104
CTTAAATA	0.114
CTCCACGA	-0.0474
AAACAAAC	0.229
CGGAAGAG	-0.108
CATCCGCA	0.156
GAAAAAAA	0.37
CCACTACC	-0.149
ATAATATA	0.321
AGGAAGAG	-0.0292
AGACTTTG	-0.0453
CAGTGATA	0.0511

Sequence	PBM E-score
AACCAAAT	0.228
ATAAATAA	0.38
AGTATATA	0.389
GTAAATTA	0.193
GACTGTTA	0.0926
GCCGTTTA	0.0411
AGCAAAAT	0.2
AGTTGCTC	-0.15
CTTTAGTA	0.0159
ATCTTGCG	0.0267
ATCTTTAA	0.299
ATATTCCA	0.395
GTGATTTA	0.295
ATTCGAGA	0.023
GTCGCATA	0.214
AATTGTTA	0.314
ATAATGAG	0.0777
GTTAAATA	0.278
CTATTTGA	0.227
AAGGTTTG	0.227
AGTAGTAT	0.185
ACGTATAC	0.181
AGTGGACA	0.0894
ATACTTTG	0.297
TAATAATA	0.33

Sequence	PBM E-score
AATAAAGA	0.267
AAAATTCA	0.359
ATTATTAC	0.343
CATCAAAA	0.108
CACTTTTA	0.0413
TATTGCAA	0.246
GAGCTGTA	-0.11
TCGATACA	0.298
GAATATTC	0.344
CTGTAGGA	0.0305
GACCATTA	0.2
TAGATCTA	0.19
GGAAGAAC	0.461
GTAGGACA	0.012
GAAAATTC	0.285
GCTAATTA	0.175
GAATTCTA	0.176
ACATTATC	0.219
CCGTCGCC	-0.247
ACAATTCG	0.0965
ATCCGCTC	-0.102
CTGAACTA	0.037
AAAATATG	0.299
AATCCAGA	0.295
ATTATCGA	0.0687

Sequence	PBM E-score
CAAATATC	0.269
AGGATCAA	0.317
ATGAGGGG	-0.206
ATGGAATA	0.316
AATTTATG	0.317
GATAAATA	0.4
CGCGAAGC	0.0254
CTAATCCC	-0.0661
GAATATGA	0.203
AAGAGTAT	0.00192
TGAACAAA	0.284
CTCACGGC	-0.261
AATTTAAG	0.211
AAACTTCC	0.068
CCCCAAGA	-0.0572
AGTATATC	0.213
ACGAGTGC	-0.0558
ATATGCAT	0.02
ATATTACG	0.333
